# According to PubChem BioAssay (NCATS):
# Values joined by “and” are separate entries in the source; they are usually repeats but may differ in a detail not shown here. Equal entries are not always repeated. Records with an inconclusive call do not appear. Active and inactive are the calls of the source. Unless noted, calls follow the shape of the dose curve; as a rule, active = well fitted curve in the direction sought with a large enough effect; inconclusive = small, poorly fitted or top-dose-only effect, or another doubt; inactive = no such curve, though single readings can be large; an effect the other way counts as inactive or inconclusive.
# Tests used:
# [1] = target: Arylsulfatase A (Homo sapiens) (UniProt P15289); test: qHTS screen for enhancers of Arylsulfatase A (ASA1): LOPAC Validation Assay (AID 720538); also: potency is read from the fitted curve at half-maximal effect
# Sequence of Arylsulfatase A (Homo sapiens) (P15289 whole entry, looked up): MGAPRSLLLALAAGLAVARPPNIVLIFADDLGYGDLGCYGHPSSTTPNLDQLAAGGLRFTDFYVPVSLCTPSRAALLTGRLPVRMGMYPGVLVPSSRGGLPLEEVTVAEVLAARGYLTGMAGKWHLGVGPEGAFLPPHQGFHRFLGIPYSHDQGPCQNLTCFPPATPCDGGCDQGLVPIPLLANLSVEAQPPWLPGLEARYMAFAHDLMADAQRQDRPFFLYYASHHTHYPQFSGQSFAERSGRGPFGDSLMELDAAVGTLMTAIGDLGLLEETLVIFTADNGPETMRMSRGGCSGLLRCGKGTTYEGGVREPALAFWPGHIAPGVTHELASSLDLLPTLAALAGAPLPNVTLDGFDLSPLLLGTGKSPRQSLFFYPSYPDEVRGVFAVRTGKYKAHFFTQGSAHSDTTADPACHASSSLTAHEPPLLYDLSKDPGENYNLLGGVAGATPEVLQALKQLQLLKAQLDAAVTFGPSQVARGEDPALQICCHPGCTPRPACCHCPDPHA
# Method in brief: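 Enhancer assay in patient-derived MLD fibroblasts carrying ASA-I179S: 48 h compound exposure at 37 C, then 14 h room-temperature pNCS turnover (0.5 mM final) in lysis buffer. Read by fluorescence at 525/598 nm after NaOH stop.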
# [2] = qHTS for compounds that reverse cellular toxicity of Amyloid beta (A-beta) peptide in yeast: LOPAC Validation Assay (AID 720559);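 also: plate controls were DMSO for no effect and equimolar ferric chloride plus clioquinol rescue for full effect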
# Method in brief: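 Rescue of A-beta toxicity was scored as yeast growth by 600 nm absorbance after 48 hr at 30 C with compound. Normalization used DMSO (negative) and equimolar ferric chloride plus clioquinol (positive).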
# [3] = qHTS for Activators of Parkin Expression: LOPAC Validation Assay (NLuc Reporter) (AID 720572;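 also: 0% = DMSO and 100% = positive control compound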)
# Method in brief: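 Cells harboring the Parkin-promoter coincidence reporter were treated for 24 h at seven concentrations. NLuc output was measured sequentially after the FLuc channel and scaled between DMSO and positive control values.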
# [4] = qHTS for Activators of Parkin Expression: LOPAC Validation Assay (FLuc Reporter) (AID 720573;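 also: 0% = DMSO and 100% = positive control compounds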)
# Method in brief: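 FLuc signal from Parkin-promoter coincidence reporter neuronal cells, normalized to DMSO and positive control (100%). Cells (1,500/well) pre-incubated 24 h, then exposed to LOPAC compounds in 7-point dose response for 24 h at 37 C, 5% CO2.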
# [5] = target: Hexokinase-4 (Homo sapiens) + Glucokinase regulatory protein (Homo sapiens) (UniProt P35557+Q14397); test: qHTS assay for inhibitors of recombinant human GCK-GKRP interaction: HTRF assay (AID 743207);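 also: 0% = DMSO with GCK present and -100% = DMSO wells lacking GCK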
# Sequence of Hexokinase-4 (Homo sapiens) + Glucokinase regulatory protein (Homo sapiens) (P35557 whole entry, looked up): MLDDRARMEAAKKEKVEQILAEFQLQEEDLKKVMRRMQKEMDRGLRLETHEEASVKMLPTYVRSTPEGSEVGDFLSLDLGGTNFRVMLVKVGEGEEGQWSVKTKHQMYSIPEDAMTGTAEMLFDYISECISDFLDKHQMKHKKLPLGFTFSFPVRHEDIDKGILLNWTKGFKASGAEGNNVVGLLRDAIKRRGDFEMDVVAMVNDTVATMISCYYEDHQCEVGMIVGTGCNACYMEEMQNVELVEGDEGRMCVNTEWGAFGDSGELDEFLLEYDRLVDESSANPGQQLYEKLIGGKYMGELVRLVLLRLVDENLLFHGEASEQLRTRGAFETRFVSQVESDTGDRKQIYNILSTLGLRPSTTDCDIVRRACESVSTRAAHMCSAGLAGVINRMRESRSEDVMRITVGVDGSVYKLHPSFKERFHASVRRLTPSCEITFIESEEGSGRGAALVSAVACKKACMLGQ
# Sequence of Hexokinase-4 (Homo sapiens) + Glucokinase regulatory protein (Homo sapiens) (Q14397 whole entry, looked up): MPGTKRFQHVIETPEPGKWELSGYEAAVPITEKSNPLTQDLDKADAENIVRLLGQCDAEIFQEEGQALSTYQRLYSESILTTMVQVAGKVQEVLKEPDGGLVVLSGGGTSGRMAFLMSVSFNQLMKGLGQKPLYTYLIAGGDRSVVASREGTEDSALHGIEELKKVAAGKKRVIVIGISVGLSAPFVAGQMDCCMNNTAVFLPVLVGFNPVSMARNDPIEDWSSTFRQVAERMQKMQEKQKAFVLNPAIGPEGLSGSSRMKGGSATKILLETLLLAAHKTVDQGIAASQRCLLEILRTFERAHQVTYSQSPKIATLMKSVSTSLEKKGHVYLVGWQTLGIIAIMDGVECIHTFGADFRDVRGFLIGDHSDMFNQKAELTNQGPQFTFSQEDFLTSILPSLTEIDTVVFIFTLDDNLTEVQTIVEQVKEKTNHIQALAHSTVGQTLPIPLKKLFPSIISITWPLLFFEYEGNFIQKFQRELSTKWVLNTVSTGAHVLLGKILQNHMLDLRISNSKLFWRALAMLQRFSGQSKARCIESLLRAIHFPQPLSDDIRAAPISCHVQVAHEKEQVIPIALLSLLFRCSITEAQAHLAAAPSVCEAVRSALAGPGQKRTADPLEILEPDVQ
# Method in brief: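 After 60 min equilibration at room temperature with anti-FLAG XL665 and anti-GST antibodies, FRET ratio (665/615 nm, excitation 320 nm) was read. Proteins: GST-GCK and FLAG-GKRP, each 5 nM, plus 2 uM S6P, pH 7.1 buffer; GCK-free wells define minimum signal.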
# [6] = qHTS Assay for Identifying Gametocytocidal Compounds (AID 743244); also: potency is read from the fitted curve at half-maximal effect;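 as to max response: % is scaled to controls: 0 for no effect and ±100 for the full control effect; actives lower the fluorescent signal which means gametocytes are killed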; conditions: P. falciparum 3D7 stage III-V gametocytes, alamarBlue, 72 h; max response: stronger effect = lower value
# Method in brief: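 Fluorescence at Ex 525/Em 598 nm, recorded 24 h after alamarBlue addition, reports residual metabolic activity of 3D7 gametocytes (stages III–V) following 72 h compound exposure at 37 °C, 5% CO2.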
# [7] = qHTS profiling of the MIPE4 collection as inhibitors of Plasmodium falciparum (3D7) proliferation (AID 743344; call rule not given here;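 also: scaled between DMSO vehicle wells and 0.29 µM artemisinin as full inhibition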); conditions: P. falciparum 3D7 in erythrocytes, SYBR Green DNA fluorescence, 72 h; at 28.5 µM (top of the series) unless noted
# Method in brief: (§1)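 Parasite DNA was quantified by SYBR Green I fluorescence (ex 485, em 535 nm) after overnight lysis in saponin/Triton buffer at room temperature. Cultures at 0.3% parasitemia and 2.5% hematocrit were first exposed to compound for 72 h at 37 C; signals were normalised to artemisinin (0.29 uM) and vehicle wells.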
# [8] = qHTS for small molecule inhibitors of Yes1 kinase: Counter Assay (AID 686950);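 also: no kinase present so only ADP-Glo detection of a fixed ADP amount is tested; luminescence from ADP-Glo reporting ADP in a fixed ATP and ADP mixture; 0% = DMSO wells with ATP plus ADP and -100% = ATP-only wells without ADP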
# Method in brief: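 Measuring interference with ADP-Glo, the assay ran 60 min at room temperature on an ATP/ADP mix lacking enzyme. Values were normalized to ATP-plus-ADP (maximum) and ATP-only (minimum) DMSO controls.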
# [9] = qHTS profiling for inhibitors of Plasmodium falciparum (3D7) proliferation (AID 743322; call rule not given here;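 also: infected erythrocytes exposed to compound for 72 h before lysis; 100% = DMSO vehicle wells and 0% = 0.29 µM artemisinin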); conditions: P. falciparum 3D7 proliferation; at 28.7 µM (top of the series) unless noted
# Method in brief: as §1
# [10] = qHTS profiling for inhibitors of Plasmodium falciparum (DD2) proliferation (AID 743323; call rule not given here); conditions: lower = more inhibition; at 28.7 µM (top of the series) unless noted
# Method in brief: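 P. falciparum Dd2-infected erythrocytes (0.3% parasitemia, 2.5% hematocrit) exposed 72 h at 37 C, 5% CO2. Lysis with SYBR Green, overnight at room temperature, fluorescence 485/535 nm; normalized to 0.29 uM artemisinin and DMSO.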
# [11] = qHTS profiling for inhibitors of Plasmodium falciparum (HB3) proliferation (AID 743324); conditions: Plasmodium falciparum HB3 blood-stage proliferation; at 28.7 µM (top of the series) unless noted;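 also: 100% = DMSO vehicle wells and 0% = artemisinin-treated control wells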
# Method in brief: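 SYBR Green fluorescence (485 ex/535 em) of lysed cultures, incubated overnight at room temperature in the dark, quantifies parasite DNA. Infected erythrocytes at 0.3% parasitemia and 2.5% hematocrit were exposed 72 h; values normalized to DMSO and 0.29 uM artemisinin controls.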
structure (smiles),measurement,setting,value
Nc1nc(N)c(N=O)c(OCC2CCCCC2)n1,Potency,[1],inactive
same,outcome,[2],inactive
same,outcome,[3],inactive
same,Potency,[4],inactive
same,outcome,[5],inactive
same,max response,[6],15% (inactive)
c1cnc2cc3c(cc2n1)C1CNCC3C1,max response,[6],-11.9% (inactive)
O=C(CCc1ccc(O)cc1)c1c(O)cc(O)cc1O,Potency,[1],2.69 µM (active)
same,outcome,[2],inactive
same,outcome,[3],inactive
same,Potency,[4],inactive
same,outcome,[5],inactive
same,max response,[6],19.3% (inactive)
same,"parasite growth, % of DMSO control",[7],10.4%
O=C(NCCO[N+](=O)[O-])c1cccnc1,max response,[6],-6.52% (inactive)
OC(CN1CCN(c2cccc(Cl)c2)CC1)C(c1ccccc1)c1ccccc1 (stereo unspecified),Potency,[1],inactive
same,outcome,[2],inactive
same,outcome,[3],inactive
same,Potency,[4],inactive
same,outcome,[5],inactive
same,max response,[6],26.8% (inactive)
same,"parasite growth, % of DMSO control",[7],42.2%
CCOC(=O)C1=C[C@@H](OC(CC)CC)[C@H](NC(C)=O)[C@@H](N)C1,max response,[6],-3.59% (inactive)
COc1cc2nc(N3CCN(C(=O)C4CCCO4)CC3)nc(N)c2cc1OC (stereo unspecified),outcome,[2],inactive
same,outcome,[3],inactive
same,Potency,[4],inactive
same,outcome,[5],inactive
same,max response,[6],-8.17% (inactive) and 12.4% (inactive)
Nc1nc(OCc2ccccc2)c2[nH]cnc2n1,outcome,[2],inactive
same,outcome,[3],inactive
same,Potency,[4],inactive
same,outcome,[5],inactive
same,max response,[6],13.4% (inactive)
O=C(O)c1cccnc1Nc1cccc(C(F)(F)F)c1,Potency,[1],inactive
same,outcome,[2],inactive
same,outcome,[3],inactive
same,Potency,[4],inactive
same,outcome,[5],inactive
same,max response,[6],-9.57% (inactive) and 27.4% (inactive)
same,"parasite growth, % of DMSO control",[7],83.9%
CC[C@]1(O)C[C@H]2CN(CCc3c([nH]c4ccccc34)[C@@](C(=O)OC)(c3cc4c(cc3OC)N(C=O)[C@H]3[C@@](O)(C(=O)OC)[C@H](OC(C)=O)[C@]5(CC)C=CCN6CC[C@]43[C@@H]65)C2)C1,max response,[6],24.7% (inactive)
Cc1nc(-c2ccc(OCC(C)C)c(C#N)c2)sc1C(=O)O,max response,[6],55.3% (inactive)
COc1ccccc1N1CCN(CCN(C(=O)C2CCCCC2)c2ccccn2)CC1,Potency,[1],inactive
same,outcome,[2],inactive
same,outcome,[3],inactive
same,Potency,[4],inactive
same,outcome,[5],inactive
same,max response,[6],6.13% (inactive)
Nc1ccn([C@@H]2O[C@H](CO)[C@@H](O)C2O)c(=O)n1 (stereo partly specified),Potency,[1],inactive
same,outcome,[2],inactive
same,outcome,[3],inactive
same,Potency,[4],inactive
same,outcome,[5],inactive
same,max response,[6],0.0114% (inactive) and -8.34% (inactive)
CC1(C)C(=O)N(CCN2CCC(C(=O)c3ccc(F)cc3)CC2)c2ccccc21,Potency,[1],inactive
same,outcome,[2],inactive
same,outcome,[3],inactive
same,Potency,[4],inactive
same,outcome,[5],inactive
same,max response,[6],6.71% (inactive)
same,"parasite growth, % of DMSO control",[7],49%
Cc1nc(Nc2ncc(C(=O)Nc3c(C)cccc3Cl)s2)cc(N2CCN(CCO)CC2)n1,outcome,[8],inactive
same,remaining parasite growth % (stronger effect = lower value),[9],71.9%
same,"activity, percent of control",[10],71.4%
same,"remaining proliferation (% of control), lower = more inhibition",[11],34.2%
same,"parasite growth, % of DMSO control",[7],13.5%
Clc1ccc(C(Cn2ccnc2)OCc2ccsc2Cl)c(Cl)c1 (stereo unspecified),Potency,[6],6.31 µM (active)
Nc1ncn([C@H]2C[C@H](O)[C@@H](CO)O2)c(=O)n1,max response,[6],-3.47% (inactive)
same,"parasite growth, % of DMSO control",[7],98%
O=c1oc2cc(O)ccc2s1,max response,[6],-6.04% (inactive)
Cn1c(NCCN(CCO)CCCc2ccc([N+](=O)[O-])cc2)cc(=O)n(C)c1=O,max response,[6],4.58% (inactive)
same,"parasite growth, % of DMSO control",[7],5.83%
CCCCCCCCCCCCCCCCCCCCCCO,max response,[6],23% (inactive)
CN(c1nccc(=O)[nH]1)C1CCN(c2nc3ccccc3n2Cc2ccc(F)cc2)CC1,max response,[6],6.96% (inactive)
same,"parasite growth, % of DMSO control",[7],23.2%
COCCCOc1ccnc(CS(=O)c2nc3ccccc3[nH]2)c1C (stereo unspecified),max response,[6],2.05% (inactive)
CN1C(C(=O)Nc2ccccn2)=C(O)c2sccc2S1(=O)=O,max response,[6],15.1% (inactive)
O=C(O)CCNC(=O)c1ccc(N=Nc2ccc(O)c(C(=O)O)c2)cc1,max response,[6],7.5% (inactive)
same,"parasite growth, % of DMSO control",[7],57.4%
COc1c(O)cc2c(c1O)[C@@H]1O[C@H](CO)[C@@H](O)[C@H](O)[C@H]1OC2=O,max response,[6],0.91% (inactive)
CC(C)[C@H](N)C(=O)OCCOCn1cnc2c(=O)[nH]c(N)nc21,max response,[6],18.3% (inactive)
same,"parasite growth, % of DMSO control",[7],102%
O=C(O)c1cccc(-c2noc(-c3ccccc3F)n2)c1,max response,[6],-7.05% (inactive)
same,"parasite growth, % of DMSO control",[7],93.9%
CC1Cc2ccccc2N1NC(=O)c1ccc(Cl)c(S(N)(=O)=O)c1 (stereo unspecified),max response,[6],1.41% (inactive) and -0.446% (inactive)
Cc1cccc(C)c1OCC(=O)N[C@@H](Cc1ccccc1)[C@@H](O)C[C@H](Cc1ccccc1)NC(=O)[C@H](C(C)C)N1CCCNC1=O,Potency,[6],11.2 µM (active) and 6.62 µM (active)
same,remaining parasite growth % (stronger effect = lower value),[9],-1.44%
same,"activity, percent of control",[10],0.873%
same,"remaining proliferation (% of control), lower = more inhibition",[11],0.361%
same,"parasite growth, % of DMSO control",[7],6.88%
CC(=O)NC[C@H]1CN(c2ccc(N3CCOCC3)c(F)c2)C(=O)O1,max response,[6],1.95% (inactive)
CC1=C(C(=O)O)N2C(=O)[C@@H](NC(=O)[C@H](N)C3=CCC=CC3)[C@H]2SC1,max response,[6],-5.14% (inactive)
same,"parasite growth, % of DMSO control",[7],79.3%
Nc1cc(C(Cl)=C(Cl)Cl)c(S(N)(=O)=O)cc1S(N)(=O)=O,max response,[6],0.487% (inactive) and -9.48% (inactive)
same,"parasite growth, % of DMSO control",[7],103%
N=C(N=C(N)N)N1CCOCC1,max response,[6],0.738% (inactive)
CCC(C)(Oc1ccc(C2(c3ccc(OC(C)(CC)C(=O)O)cc3)CCCCC2)cc1)C(=O)O (stereo unspecified),max response,[6],16.5% (inactive)
same,"parasite growth, % of DMSO control",[7],100%
Cc1cc(=O)c2c(O)c3c(O)cc(=O)c4c3c3c(cc(O)c1c23)C(C)(C)C=4O,max response,[6],-6.69% (inactive)
Cc1ccc(C(=O)c2cc(O)c(O)c([N+](=O)[O-])c2)cc1,max response,[6],2.67% (inactive)
CCCCc1ccc2nc(NC(=O)OC)[nH]c2c1,max response,[6],5.64% (inactive)
same,"parasite growth, % of DMSO control",[7],49.5%
CCCOc1ccc2nc(NC(=O)OC)[nH]c2c1,max response,[6],-3.98% (inactive)
same,"parasite growth, % of DMSO control",[7],82.7%
CC(C)c1ccc2oc3nc(N)c(C(=O)O)cc3c(=O)c2c1,max response,[6],20.5% (inactive)
same,"parasite growth, % of DMSO control",[7],54.7%
COC(=O)N[C@H](C(=O)N[C@@H](Cc1ccccc1)[C@@H](O)CN(Cc1ccc(-c2ccccn2)cc1)NC(=O)[C@@H](NC(=O)OC)C(C)(C)C)C(C)(C)C,max response,[6],-11.7% (inactive)
Cc1cc2c(s1)Nc1ccccc1N=C2N1CCN(C)CC1,max response,[6],2.02% (inactive)
CN(C)CCc1c[nH]c2ccc(Cn3cncn3)cc12,max response,[6],-0.403% (inactive)
CC(C)[N+]1(C)[C@@H]2CC[C@H]1CC(OC(=O)C(CO)c1ccccc1)C2 (stereo partly specified),max response,[6],6.21% (inactive) and -2.53% (inactive)
same,"parasite growth, % of DMSO control",[7],82.2%
